Many of the other results were omitted from the sample, so hits are more common in it than they were.
DAT uptake mod = modulates human dopamine transporter uptake under cocaine. Q01959. LLC-PK1 hDAT cells, [14C]-dopamine uptake with cocaine IC80; actives deviate in either direction. B-score at 10 µM. actives 1.3% (n = 110,000). AID 449768;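 active = Z score or B-score, a plate-position-corrected score, falls beyond the plate's 99.7% confidence bounds, in either direction; inactive = both scores lie inside the 99.7% bounds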;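 also: scored against the spread of the other compound wells on the same plate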
D1 allo mod = allosterically modulates the human D1 dopamine receptor; HEK293 D1, CRE-luciferase, dopamine EC30 potentiation; actives deviate in either direction; B-score at 10 µM; actives 5.9% (n = 58,000);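 active = luminescence count or its row- and column-corrected plate score outside the 99.7% band of the plate's sample wells, on either side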
EphB4 ephrin blk = blocks human EphB4 binding to ephrin-B2 | EphB4 LBD / TNYL-RAW-Alexa532 peptide, fluorescence polarization | actives 0.15% (n = 97,000) | inhibition, % at 7 µM | P54760;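 active = inhibition above the screen-wide mean inhibition plus 3 SD, cut at about 15% in these data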;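 also: 0% = DMSO wells and 100% = excess unlabeled TNYL-RAW peptide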
Target sequence (P54760 whole entry, looked up, the tested form may be a part): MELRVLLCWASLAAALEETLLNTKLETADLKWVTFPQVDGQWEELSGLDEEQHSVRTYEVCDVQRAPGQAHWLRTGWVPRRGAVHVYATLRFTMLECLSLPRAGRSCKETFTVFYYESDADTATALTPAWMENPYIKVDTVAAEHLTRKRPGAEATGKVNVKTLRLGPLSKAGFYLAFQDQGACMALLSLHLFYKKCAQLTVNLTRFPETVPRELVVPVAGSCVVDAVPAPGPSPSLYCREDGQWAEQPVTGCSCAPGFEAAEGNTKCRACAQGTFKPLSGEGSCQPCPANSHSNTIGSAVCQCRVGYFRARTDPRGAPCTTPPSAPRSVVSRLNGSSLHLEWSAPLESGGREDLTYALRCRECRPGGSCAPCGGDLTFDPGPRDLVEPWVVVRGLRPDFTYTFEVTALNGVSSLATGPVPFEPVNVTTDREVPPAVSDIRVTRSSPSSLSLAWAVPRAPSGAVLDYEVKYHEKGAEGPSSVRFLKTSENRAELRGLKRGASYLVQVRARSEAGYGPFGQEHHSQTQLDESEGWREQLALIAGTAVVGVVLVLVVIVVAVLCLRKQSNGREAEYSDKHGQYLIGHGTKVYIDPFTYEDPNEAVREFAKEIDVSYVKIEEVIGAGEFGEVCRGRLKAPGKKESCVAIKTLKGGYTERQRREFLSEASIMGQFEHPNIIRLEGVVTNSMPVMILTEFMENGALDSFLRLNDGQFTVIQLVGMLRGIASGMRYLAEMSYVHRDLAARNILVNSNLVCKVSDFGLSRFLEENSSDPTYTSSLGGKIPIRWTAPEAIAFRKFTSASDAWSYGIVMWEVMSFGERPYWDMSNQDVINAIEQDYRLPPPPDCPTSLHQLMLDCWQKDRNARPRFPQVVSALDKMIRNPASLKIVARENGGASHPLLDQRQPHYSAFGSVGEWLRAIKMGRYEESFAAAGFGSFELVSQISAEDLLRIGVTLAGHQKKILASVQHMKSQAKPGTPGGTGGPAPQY
* = called active by the depositor; · = no result shown.

SMILES | DAT uptake mod | D1 allo mod | EphB4 ephrin blk
CCC(C(=O)NC1CCCC1)N(C(=O)Cn1nnc(-c2ccc(C)cc2)n1)C1CCCC1 (centres undefined) | 3.7* | · | -10
COc1ccc(NC(=O)C2Cc3ccccc3CN2C(=O)c2ccccc2)cn1 (centres undefined) | 2.9* | -0.28 | 8
CCCC(=O)c1cc2c(cc1NC(=O)c1cccs1)OCCO2 | 0.74 | · | 7
C=CCn1c(SCC(=O)N2CCc3ccccc3C2)nc2ccccc2c1=O | 1.2 | · | -1
Cc1nc(SCC(=O)NCCc2ccc(Cl)cc2)nc(C)c1C | 1.1 | · | -1
CCO[C@@H]1OC(C(N)=O)=C[C@H](c2coc3ccccc3c2=O)[C@H]1CCCO | -0.17 | · | ·
O=C(OCC#Cc1c(COC(=O)c2ccccc2)nnn1Cc1ccccc1)c1ccccc1 | -0.32 | · | ·
Clc1ccccc1OCCn1ccnc1 | -0.023 | 0.049 | 0
CC(C)=CCC12Oc3cc(O)ccc3C1(O)Oc1cc(O)c([C@H]3C=C(C)CC(c4ccc(O)cc4O)[C@H]3C(=O)c3ccc(O)cc3O)c(O)c1C2=O (some centres undefined) | 1.8 | · | ·
O=C(CSc1n[nH]c(-c2cccs2)n1)N1CCN(S(=O)(=O)c2ccccc2)CC1 | -0.18 | 0.21 | -3
CCN(CCCn1c(SCC#N)nc2ccccc2c1=O)c1ccccc1 | 0.5 | · | 10
CC(=O)Oc1ccccc1-c1nc(C)nc(N(C)C(C)=O)n1 | -2.8* | 0.0036 | ·
CCCn1c(SCC(=O)N2CCN(c3ccc(OC)cc3)CC2)nc2c1c(=O)n(C)c(=O)n2C | -0.68 | -5.2* | 8
Cn1ccnc1SCC(=O)Nc1ccc2ccccc2c1 | 1.1 | -6.6* | -10
COCCn1nnnc1C(c1ccc(OC)cc1)N1CCN(c2ccccc2F)CC1 (centres undefined) | -0.017 | 0.011 | 5
Cc1nc(NC(=O)c2csc3ccccc23)sc1C | -0.078 | -3.4* | ·
Cc1ccc(S(=O)(=O)C(C#N)c2nc3ccccc3nc2N2CCCCC2)cc1 (centres undefined) | · | -0.3 | ·
O=C(NCc1ccccc1)C1=C[C@@H](c2coc3ccccc3c2=O)C[C@@H](OCCCCO)O1 | 0.64 | · | ·
Cn1c(=O)n(-c2cccc(Cl)c2)c(=O)c2c3c(sc21)COC(C)(C)C3 | -0.039 | · | 7
Cc1cccc(NC(=O)c2cc3ccccc3o2)c1 | 0.65 | -2.2 | -2
CCCN1CCCc2cc(CN(CCCN3CCOCC3)C(=O)Nc3ccc(OCC)cc3)ccc21 | 2.7* | · | 1
CCOC(=O)c1ccc(NC2c3ncccc3C(=O)N2Cc2ccc(F)cc2)cc1 (centres undefined) | 1.1 | 0.92 | -6
Cc1c(C(=O)Nc2ccncc2)sc2nc(-c3ccc(F)cc3)cn12 | -1.3 | -5.2* | ·
Cc1ccc(C(=O)NCCSc2ccccc2)cc1S(=O)(=O)Nc1ccccc1 | 1.3 | · | -1
COCCNC(=O)C(c1ccccc1C)N(C(=O)Cn1nnc2ccccc21)c1cccnc1 (centres undefined) | -0.0039 | · | -3
SMILES | DAT uptake mod | D1 allo mod | EphB4 ephrin blk
COC(=O)c1nn(-c2ccccc2)c(Sc2ccc(OC)cc2)c1/C=N/O | 1.8 | · | -3
COc1c(O)cccc1[C@H](O)C1CCN(CCc2ccc(F)cc2)CC1 | 0.51 | · | ·
Nc1nc2n(n1)C(c1cccs1)CC(c1ccc(F)cc1)N2 (centres undefined) | -1.1 | · | 5
CCC1=C[C@H]2CN(C1)Cc1c([nH]c3ccccc13)[C@@](C(=O)OC)(c1cc3c(cc1OC)N(C)[C@H]1[C@@](O)(C(=O)OC)[C@H](OC(C)=O)[C@]4(CC)C=CCN5CC[C@]31[C@@H]54)C2 | -1.1 | · | ·
COc1ccc(N2CCN(Cc3nc(N)nc(Nc4ccc(C)c(Cl)c4)n3)CC2)cc1 | 1 | 0.45 | 5
O=C(Nc1cccc(Cl)c1)ON=C1c2ccccc2-c2ccccc21 | -0.0053 | · | 5
Cc1sc2nc(SCC(=O)NCc3ccco3)n(CCc3ccccc3)c(=O)c2c1C | 1.2 | 0.27 | 2
COc1ccc(NC(=O)c2cc(S(=O)(=O)N3CCS(=O)(=O)CC3)ccc2Cl)cc1 | 1.3 | · | -3
O=C1N[C@@H](Cc2cn(S(=O)(=O)c3c(F)c(F)c(F)c(F)c3F)c3ccccc23)C(=O)N[C@H]1Cc1ccccc1 | -1.3 | · | ·
Clc1ccc(CCNc2ncnc3nc[nH]c23)cc1 | -0.46 | -5.3* | 1
Cc1nn(-c2ccccc2)c(Cl)c1/C=C1\SC(=S)NC1=O | -4.4* | · | 2
Cc1ccnc(NC(=O)Nc2cccc(F)c2)c1 | 0.15 | -5.3* | 4
COc1ccc(OC)c2c(C)cc(N3CCN(C(=O)c4ccc(Cl)cc4)CC3)nc12 | -0.13 | · | -3
COC(=O)c1sc2nc(-c3ccccc3)c3c(c2c1N)CCCC3 | -1.1 | · | -4
O=C(NC(=O)c1ccccc1)OCC1CCCN2CCCCC12 (centres undefined) | -0.32 | · | -3
CCCC(C)n1[nH]c(=O)cc1N (centres undefined) | -2.8* | · | 4
CCCCNc1nc(-c2ccccc2)nc(-n2ccnc2)n1 | 0.96 | · | -3
O=C(CN(C(=O)CCC(=O)Nc1nccs1)c1ccc(F)cc1)NCc1ccco1 | -2.8* | 0.3 | 6
N=c1ncn(CC(O)CO)c2nc(N3CCOCC3)[nH]c12 (centres undefined) | 0.12 | · | 4
NC1=NC2(CCCCC2)n2c(nc3ccccc32)N1 | -0.65 | -4.6* | 2
COc1ccc(C(C)NC(=O)c2ccccc2)cc1 (centres undefined) | -0.64 | · | 16*
O=C(c1cc2ccccc2oc1=O)N1CCN(c2ccc(N3CCOCC3)nn2)CC1 | 0.54 | 0.2 | 2
Cc1cc(C)c2c3c(sc2n1)C(=O)N(Cc1ccccc1)CC(=O)N3 | 0.29 | · | 3
N#Cc1c2c(c(NCCCN3CCOCC3)n3c1nc1ccccc13)CCC2 | 1.1 | 0.0091 | 1
Cc1cc(C)n(-c2nc3c(c(=O)[nH]c(=O)n3C)n2Cc2ccc(F)cc2)n1 | 0.041 | 0.35 | -5
SMILES | DAT uptake mod | D1 allo mod | EphB4 ephrin blk
N=c1oc2ccc3ccccc3c2cc1-c1nnc2n1CCCCC2 | 3.4* | 0.081 | -5
O=C(CSc1ccc2nnc(-c3ccc(Cl)cc3)n2n1)N1CCc2ccccc21 | · | · | -12
NC(=O)C1CCN(C(c2ccccc2Cl)c2nnnn2Cc2ccc3c(c2)OCO3)CC1 (centres undefined) | -1.4 | 0.58 | -2
CCOc1ccccc1-c1nc2c(s1)CCc1onc(-c3ccc(OC)cc3)c1-2 | -1.2 | · | ·
Cc1cccc2nc(Cn3c(=O)n(CCC(=O)NCc4ccco4)c(=O)c4ccccc43)cc(=O)n12 | · | 0.11 | ·
C/C=C\C(=O)Nc1cccc(C2=NOC3(C2)C[C@@H](C(N)=O)N(C(=O)c2ccc(OC)cc2)C3)c1 (some centres undefined) | 0.15 | · | ·
COc1ccc(OC)c(C2/C(=C(\O)c3ccc4c(c3)OCCO4)C(=O)C(=O)N2CCCN(C)C)c1 (centres undefined) | · | 1.5 | ·
C=CCc1ccccc1OCC(CN1CCCCC1)OC(C)=O (centres undefined) | -0.31 | -4.5* | 1
Nc1nc(N)nc(-c2ccccc2)n1 | -0.54 | 0.98 | -1
O=c1cc(-c2ccccc2Cl)oc2c(NS(=O)(=O)c3cc(Cl)cc(Cl)c3O)ccc(O)c12 | -6.3* | · | ·
CCN(CC)CCNC(=O)CCCCn1c(=S)[nH]c2c([nH]c3ccc(OC)cc32)c1=O | 2.6* | 0.93 | 2
COc1ccc(-c2nnc(SCC(=O)Nc3ccc4c(c3)OCCO4)n2N)cc1OC | 0.74 | · | 0
Cc1ccc(C(=O)c2ccc(N3CCOCC3)c(F)c2)cc1 | 4.5* | · | 3
c1cc(-c2nc3ccccc3o2)nc(-c2nc3ccccc3o2)c1 | · | -0.78 | ·
O=C(NCc1ccco1)C1CC(=O)N(c2ccc(O)cc2)C1 (centres undefined) | 0.27 | 0.51 | 1
CCC(=O)c1ccc(OCC(=O)N2CCc3cc(OC)c(OC)cc3C2)cc1 | -0.69 | 2.2 | -4
C=CCNC(=S)NNC(=O)CCC(O)CCCCC (centres undefined) | -1 | · | -2

Source: PubChem (several laboratories)
